For this experiment, the system named is RARb:RXRa (NR concentration 270 nM, RXRa partner concentration 90 nM). Description: PBM binding z-score (relative to random genomic background probes); higher = stronger binding; sequences stand for … in GC…GCGATTGACAGCGTAGAATGAAGG
The essentials:
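Binding z-scores take random background probes as their reference. They come from custom Agilent 4×180K protein-binding microarrays incubated 1 h with ligand-free nuclear receptor dimers, with antibodies against each partner (one per run) detecting binding. Scanned fluorescence was regression-normalized.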
The sequence GCAGACAGGTGAAACGCAGATAACTCAGGGTGGC registered a PBM binding z-score of 0.56.
AGAATGAGGTTAAGATCACGGAAACAGAATACAT had a PBM binding z-score of 2.24.
Take ATCGAAAGGTCGTAGGTGAGTATACCCACCCGAA: the PBM binding z-score worked out at 3.76.
Sequence CCTATTAGTCGACCATAAGGGCAACCGAAGCTCG registered a PBM binding z-score of 1.24.
As to ACAGACAGGTGATGGAGGTAACTCAGGCTATCAT, the PBM binding z-score worked out at 0.173.
TCTAGCAGGCCAGAGGGTCACTCCAGAGGTACGG gave a PBM binding z-score of 1.89.
Take AGAACTAGGGCACGCTGAGTTGATAGCAGAGTAG: the PBM binding z-score stood at 1.58.
The figure for CGTCAAAGTTCAAGGTAACTTAACAGAAAGCAGC is 4.89; for CCTAGCAGGCCAAACTGGGTCACTCAAGGCTTGA it is 1.61; for TAAATGAGGTTATAAGATCAGGGAACGTTGCAAA it is 1.33.
The figure for CCTACTGGGCCACGAAAGGTCATTAATTCAGTGA is 3.79; for GCTGCTAGGTCAACTGATGGACAGCTAAAGCTCG it is 4.12; for AATCGGAGGACAAAGGTCAGAGCTACGCCAGTGA it is 4.54.
The sequence TCGAGTAGGTTAGTCGGGGCATTCAGCCAACATA yielded a PBM binding z-score of 0.351.
Regarding TCATATAGGTAAACAGGTGAAATTCCGTAAGTTA, the PBM binding z-score was 0.689.
The figure for CGAACTAGGTCATCCAGGACAGTGAGTACATTGA is 3.92; for ATACCAAGGTGATCGTGAGGTCGCTGATACTAAC it is 1.43.
As to TCGAGTAGGTTCGTCGGGGCATTCAGCCAACATA, the PBM binding z-score is 0.556.
TAGCCTAGGTCAGATAGGGCCAGTATACGCTATA came in with a PBM binding z-score of 3.05.
The same measure for CAAACTAGGTCACCGGAAGGTCACAGTCCGCATG: 5.42.
The same measure for CACACTAGGTCAAGGTCAAAGTCGGTTTGTGCCA: 5.03; for ACTATTAGTTGAGACGAGGGCAACCAATAGGTTG: 1.09.
The same measure for ATATGTAGGGTAGCTGGGGTCATTCAGACTAGGC: 2.87; for CCGAGTAGGATATGGGGCATTCAGGCAACGGTGA: -0.0937.
For the sequence ATCGACAGGTCGTGAGGTGAGTATACAGAAAGGC, the PBM binding z-score is 1.88.
In the case of GCGTCTGGGGCATCAGCAGGTTACCATAACTTAA, the PBM binding z-score was found to be 0.978.
CCGACTGGGGCAAGGCTACCATAACGCACAGCCA registered a PBM binding z-score of 0.763.
In turn, CAAACTAGGTCACCGGTAGGTCAAAGTCCGCATG gave a PBM binding z-score of 4.95.
The figure for TCTTGTAGATCAGCAGTTTAAGAAAGCTGGCCAA is -0.0976; for CAGCCTAGGTCAGGCCCAGTATAGGAGGAACGTT it is 3.2.
The figure for ATATATAGGTTAGCTGGGGTCATTCAGACTAGGC is 3.21; for GCTTACGGTTCAAAGGTTATAGCATGAATAGAAT it is 2.33; for AGAATGAGGTTACCGAAGATCAGGGAAACGCTTG it is 2.19.
The same measure for AGAATGAGGTTATCCGTAGATCAGGGAAGAAAGT: 1.66.
Consider TGAATGAGGTTAAAGATCAGGGAACGTGGCGTCG, for which the PBM binding z-score was determined as 1.97.
The figure for AGAATGAGGGTATTAAGATCAGGGAATTGCGGTC is 0.4; for CTACCAACGTGAACAAGGTCGTTGATTACTATTC it is 0.631; for ACTAGTCGGTCAGCTGAGGTCACACACAATTCGG it is 4.16.
On to CCTTGGAGGACAGAAGGTCAGAGCTGTCCGCTTT, for which the PBM binding z-score is 3.29.
On to TGTCAAGGTTCAAAGGTAACGTAAGTATCCACAC, for which the PBM binding z-score is 3.32.

The values are drawn from the supplement of paper PMC6555819.
